Assay results reported in PubChem BioAssay (EPA / NIEHS).
Records with an inconclusive call do not appear. More than one record can exist for a structure, and the calls need not agree. The source made the active and inactive calls. Rule for the calls: active = hit-call score of the fitted dose curve at least 0.9, where 1 is the maximum; inconclusive = response in the unintended direction; inactive = score below 0.9.

The compounds below were run against guinea pig Serotonin, 5-Hydroxytryptamine Receptor 4 (5HT4), HTR4 (gene 100135548) (UniProt O70528) (assay: NVS_GPCR_g5HT4: NovaScreen (NVS) G Protein-Coupled Receptor Assay for guinea pig Serotonin, 5-Hydroxytryptamine Receptor 4 (5HT4) (AID 2283294)).
Chain of guinea pig Serotonin, 5-Hydroxytryptamine Receptor 4 (5HT4), HTR4 (gene 100135548) (O70528 whole entry, looked up): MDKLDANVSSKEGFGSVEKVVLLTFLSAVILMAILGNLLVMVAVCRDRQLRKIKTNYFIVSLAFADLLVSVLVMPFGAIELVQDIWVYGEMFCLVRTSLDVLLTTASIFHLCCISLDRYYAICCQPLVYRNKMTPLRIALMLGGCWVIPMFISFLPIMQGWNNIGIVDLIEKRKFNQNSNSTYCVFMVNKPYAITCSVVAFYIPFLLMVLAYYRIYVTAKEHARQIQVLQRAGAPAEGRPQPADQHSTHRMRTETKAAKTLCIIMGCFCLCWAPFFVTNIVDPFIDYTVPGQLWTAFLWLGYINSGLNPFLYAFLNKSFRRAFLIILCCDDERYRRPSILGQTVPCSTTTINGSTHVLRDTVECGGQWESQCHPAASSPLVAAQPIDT
Summary of the method: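 Compounds first screened in duplicate at 25 uM, actives followed up in concentration series. Binding measured as displacement of specific radioligand from guinea pig striatal membranes, 1 h, filter-based scintillation read-out versus DMSO baseline.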
In the case of `N#Cc1c(Cl)c(Cl)c(Cl)c(C#N)c1Cl`, the outcome is reported as “inactive”.
With `O=C(Nc1ccccc1)Nc1cnns1` the AC50 was 6.99 µM (active).
For `Oc1ccc(Cl)cc1Cc1ccccc1`, the AC50 was 17.2 µM (active) [middle of 6 runs].

These compounds were tested against Metabotropic glutamate receptor 1 (Rattus norvegicus) (UniProt P23385) (assay: NVS_GPCR_rmMGluR1: NovaScreen (NVS) G Protein-Coupled Receptor Assay for rat Glutamate Metabotropic Receptor 1 (MGluR1) (AID 2283305)).
Chain of Metabotropic glutamate receptor 1 (Rattus norvegicus) (P23385 whole entry, looked up): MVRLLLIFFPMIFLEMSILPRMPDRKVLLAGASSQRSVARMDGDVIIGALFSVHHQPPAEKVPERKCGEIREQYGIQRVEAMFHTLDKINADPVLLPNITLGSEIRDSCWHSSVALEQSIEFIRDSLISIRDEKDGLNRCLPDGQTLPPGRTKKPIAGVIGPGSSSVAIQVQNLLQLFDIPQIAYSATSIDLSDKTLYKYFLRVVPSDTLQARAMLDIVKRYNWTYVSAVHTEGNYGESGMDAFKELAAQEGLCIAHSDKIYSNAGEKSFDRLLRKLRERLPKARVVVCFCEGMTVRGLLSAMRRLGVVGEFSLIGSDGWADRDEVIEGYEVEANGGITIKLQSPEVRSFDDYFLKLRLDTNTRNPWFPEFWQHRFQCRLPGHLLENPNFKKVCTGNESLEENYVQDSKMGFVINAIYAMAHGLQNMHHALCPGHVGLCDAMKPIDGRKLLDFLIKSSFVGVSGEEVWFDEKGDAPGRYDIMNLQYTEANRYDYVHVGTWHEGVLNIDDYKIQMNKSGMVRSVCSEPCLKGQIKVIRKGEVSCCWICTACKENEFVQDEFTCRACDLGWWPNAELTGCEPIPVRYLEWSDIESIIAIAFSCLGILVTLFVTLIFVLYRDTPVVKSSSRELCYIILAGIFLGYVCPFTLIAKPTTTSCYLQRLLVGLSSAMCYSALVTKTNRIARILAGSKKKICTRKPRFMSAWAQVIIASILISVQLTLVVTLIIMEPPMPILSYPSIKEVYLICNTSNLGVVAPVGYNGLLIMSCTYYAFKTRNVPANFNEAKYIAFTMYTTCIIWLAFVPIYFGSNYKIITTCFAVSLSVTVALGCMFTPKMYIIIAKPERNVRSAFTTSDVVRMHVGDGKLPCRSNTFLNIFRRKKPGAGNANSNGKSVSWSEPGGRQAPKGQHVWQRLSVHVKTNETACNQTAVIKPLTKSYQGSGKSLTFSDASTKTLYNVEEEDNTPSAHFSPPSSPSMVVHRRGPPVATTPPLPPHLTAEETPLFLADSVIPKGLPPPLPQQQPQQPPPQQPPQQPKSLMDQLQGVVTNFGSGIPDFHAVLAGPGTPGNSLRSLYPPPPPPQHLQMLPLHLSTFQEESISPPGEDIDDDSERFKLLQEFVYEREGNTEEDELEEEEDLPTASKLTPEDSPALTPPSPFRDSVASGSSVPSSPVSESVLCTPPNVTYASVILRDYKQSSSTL
Summary of the method: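 Binding to native receptor from rat cerebellum extract, measured as displacement of a radioligand (scintillation counting, filter separation) after 1 hour. Compounds tested at 25 uM in duplicate, then titrated to a 50 uM maximum.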
With `N#Cc1c(Cl)c(Cl)c(Cl)c(C#N)c1Cl` the outcome was “inactive”.
`CC[C@H](C)[C@H]1O[C@]2(C=C[C@@H]1C)C[C@@H]1C[C@@H](C/C=C(\C)[C@@H](O[C@H]3C[C@H](OC)[C@@H](O[C@H]4C[C@H](OC)[C@@H](O)[C@H](C)O4)[C@H](C)O3)[C@@H](C)/C=C/C=C3\CO[C@@H]4[C@H](O)C(C)=C[C@@H](C(=O)O1)[C@]34O)O2` (tested in a mixture with another compound) was tested, and the AC50 was 9.49 µM (active).
In the case of `CC(C)N(C(=O)COc1nnc(C(F)(F)F)s1)c1ccc(F)cc1`, the outcome is reported as “inactive”.

What follows are compounds tested against rat Neurokinin-1 Receptor (NK1), Tacr1 (gene 24807) (UniProt P14600) (assay: NVS_GPCR_rNK1: NovaScreen (NVS) G Protein-Coupled Receptor Assay for rat Neurokinin-1 Receptor (NK1) (AID 2283309)).
Chain of rat Neurokinin-1 Receptor (NK1), Tacr1 (gene 24807) (P14600 whole entry, looked up): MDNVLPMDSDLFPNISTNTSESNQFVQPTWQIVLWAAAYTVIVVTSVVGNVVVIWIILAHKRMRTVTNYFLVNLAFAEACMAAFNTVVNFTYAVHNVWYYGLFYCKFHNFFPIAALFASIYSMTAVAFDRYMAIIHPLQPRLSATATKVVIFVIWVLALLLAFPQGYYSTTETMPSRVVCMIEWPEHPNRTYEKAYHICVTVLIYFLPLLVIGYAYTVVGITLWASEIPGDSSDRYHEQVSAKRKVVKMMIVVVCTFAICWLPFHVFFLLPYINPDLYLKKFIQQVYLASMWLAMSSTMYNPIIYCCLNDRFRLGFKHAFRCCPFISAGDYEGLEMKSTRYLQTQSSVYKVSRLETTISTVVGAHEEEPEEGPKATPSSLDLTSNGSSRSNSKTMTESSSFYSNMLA
Summary of the method: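 Competitive radioligand binding to NK1 in rat submaxillary membranes, 1 h incubation, filtration and scintillation read-out. Compounds first screened at 25 uM in duplicate, then concentration-response for actives; signal loss relative to DMSO.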
In the case of `CC(C)(C)C(O)C(Oc1ccc(Cl)cc1)n1cncn1` (stereo not given), the AC50 is reported as 38.2 µM (active) and the outcome is reported as “inactive”.
In the case of `O=C(Nc1ccccc1)Nc1cnns1`, the outcome is reported as “inactive”.
For `Oc1ccc(Cl)cc1Cc1ccccc1`, the outcome was “inactive”.
In the case of `CCCN(CCOc1c(Cl)cc(Cl)cc1Cl)C(=O)n1ccnc1`, the outcome is reported as “inactive”.

What follows are compounds tested against rat Somatostatin Receptor (SST), Sstr1 (gene 25033) (UniProt P28646) (assay: NVS_GPCR_rSST: NovaScreen (NVS) G Protein-Coupled Receptor Assay for rat Somatostatin Receptor (SST) (AID 2283314)).
Chain of rat Somatostatin Receptor (SST), Sstr1 (gene 25033) (P28646 whole entry, looked up): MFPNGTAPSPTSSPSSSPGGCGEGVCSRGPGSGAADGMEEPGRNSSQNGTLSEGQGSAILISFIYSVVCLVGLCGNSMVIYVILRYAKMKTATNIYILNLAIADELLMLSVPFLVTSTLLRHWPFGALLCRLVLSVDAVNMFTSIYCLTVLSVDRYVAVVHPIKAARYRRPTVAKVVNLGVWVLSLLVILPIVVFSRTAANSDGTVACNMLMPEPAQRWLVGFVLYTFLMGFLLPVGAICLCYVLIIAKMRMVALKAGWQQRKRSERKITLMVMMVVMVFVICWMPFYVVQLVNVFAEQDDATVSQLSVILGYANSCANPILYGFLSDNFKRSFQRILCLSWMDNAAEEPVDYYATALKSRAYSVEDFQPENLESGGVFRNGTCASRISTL
Description: NVS_GPCR_rSST is a biochemical, single-readout assay that uses extracted gene-proteins from Rat forebrain membranes in a tissue-based cell-free assay. Measurements were taken 1 hour after chemical dosing in a 96-well plate.NVS_GPCR_rSST is one of one assay component(s) measured or calculated from the NVS_GPCR_rSST assay. It is designed to make measurements of radioligand binding, a form of binding reporter, as detected with scintillation counting signals by Filter-based radiodetection technology.Data from the assay component NVS_GPCR_rSST was analyzed into 1 assay endpoint. This assay endpoint, NVS_GPCR_rSST, was analyzed in the positive analysis fitting direction relative to DMSO as the negative control and baseline of activity. Using a type of binding reporter, loss-of-signal activity can be used to understand changes in the binding as they relate to the gene Sstr1. Furthermore, this assay endpoint can be referred to as a primary readout, because the performed assay has only produced 1 assay endpoint. To generalize the intended target to other relatable targets, this assay endpoint is annotated to the gpcr intended target family, where the subfamily is rhodopsin-like receptor.
Binding assays used specific radioligands (tritiated, iodinated) with non-radioactive competitive displacement ligands in agonist or antagonist protocols (as indicated) and various reference compounds and inhibitors to titrate specific binding to receptors and transporters. Most enzyme assays (CYPs, kinases, phosphatases, proteases, HDACs) used recombinant protein and specific substrates (fluorescence mostly, some colorimetric and radioactive) and inhibitors, followed by a biochemical separation of substrate and product. All assays for the biochemical HTS were initially run in duplicate at a single concentration (10 uM for CYP450 assays and 25 uM for all others). Assay-chemical combinations meeting a pre-defined threshold (e.g., 30% inhibition and other criteria defined below) were then run in singleton concentration-response format with maximum concentration of 20 uM for CYPs and 50 uM for all others. Each assay was run with positive and negative controls, and concurrent controls on every plate. The follow-up (secondary) screen tested active chemical-pairs in concentration series, as well as a few additional assays not tested in the primary screen, some selected negative inactives, and several cases re-run in the concentration series for confirmatory purposes.
For `O=S(=O)(O)C(F)(F)C(F)(F)C(F)(F)C(F)(F)C(F)(F)C(F)(F)C(F)(F)C(F)(F)F`, the outcome was “inactive”.
With `Oc1cc(Cl)ccc1Oc1ccc(Cl)cc1Cl` the AC50 was 18.7 µM (active).
For `Oc1ccc(Cl)cc1Cc1ccccc1`, the AC50 was 25.2 µM (active).
`CC[C@H](C)[C@H]1O[C@]2(C=C[C@@H]1C)C[C@@H]1C[C@@H](C/C=C(\C)[C@@H](O[C@H]3C[C@H](OC)[C@@H](O[C@H]4C[C@H](OC)[C@@H](O)[C@H](C)O4)[C@H](C)O3)[C@@H](C)/C=C/C=C3\CO[C@@H]4[C@H](O)C(C)=C[C@@H](C(=O)O1)[C@]34O)O2` (tested in a mixture with another compound) was tested, and the outcome was “inactive”.

These compounds were tested against rat Neonicotinoid receptor (NNR), Chrna7 (gene 25302) (UniProt Q05941) (assay: NVS_LGIC_rNNR_BungSens: NovaScreen (NVS) Ligand-Gated Ion Channel Assay for rat Neonicotinoid receptor (NNR) (AID 2283315)).
Chain of rat Neonicotinoid receptor (NNR), Chrna7 (gene 25302) (Q05941 whole entry, looked up): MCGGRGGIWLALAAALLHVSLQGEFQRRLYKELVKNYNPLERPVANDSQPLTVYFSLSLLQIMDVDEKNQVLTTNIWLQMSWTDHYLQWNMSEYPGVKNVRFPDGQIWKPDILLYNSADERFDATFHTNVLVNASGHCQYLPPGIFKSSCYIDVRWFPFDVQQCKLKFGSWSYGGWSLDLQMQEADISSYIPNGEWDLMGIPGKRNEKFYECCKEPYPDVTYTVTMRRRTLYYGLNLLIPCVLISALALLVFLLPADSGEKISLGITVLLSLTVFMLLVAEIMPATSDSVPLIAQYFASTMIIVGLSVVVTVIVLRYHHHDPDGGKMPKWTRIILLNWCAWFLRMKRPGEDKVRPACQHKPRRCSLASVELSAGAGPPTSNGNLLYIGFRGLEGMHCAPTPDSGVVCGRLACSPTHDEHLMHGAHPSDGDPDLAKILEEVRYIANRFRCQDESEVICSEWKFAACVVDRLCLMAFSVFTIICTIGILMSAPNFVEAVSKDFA
Summary of the method: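 Rat cortical membrane preparation incubated 2.5 h with tritiated or iodinated radioligand and test chemical. Bound radioactivity was filtered and counted by scintillation, and displacement was analysed against DMSO.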
In the case of `COP(=S)(OC)Oc1ccc([N+](=O)[O-])cc1`, the outcome is reported as “inactive”.
For `O=[N+]([O-])/N=C1\NCCN1Cc1ccc(Cl)nc1`, the AC50 was 10.9 µM (active).
`CCOC1Oc2ccc(OS(C)(=O)=O)cc2C1(C)C` (stereo not given) was tested, and the outcome was “inactive”.
With `COP(=S)(OC)Oc1ccc(SC)c(C)c1` the outcome was “inactive”.
With `C[C@H]1[C@H](c2ccc(Cl)cc2)SC(=O)N1C(=O)NC1CCCCC1` the outcome was “inactive”.
